Measurements: PubChem BioAssay AID1851 (National Center for Advancing Translational Sciences (NCATS), 2009)
“And” between values parts separate entries of the source, which are not always exact repeats. Identical values can stand only once. The campaign covered roughly 16,000 compounds. About 4,000 (25%) were called active. Not shown: some 26% with an inconclusive outcome. The list is a sample of the results. Unmarked numbers belong to inactive results. Calls come from the whole dose curve; as a rule, active = well fitted curve in the direction sought with a large enough effect; inconclusive = small, poorly fitted or top-dose-only effect, or effect the other way; inactive = no such curve, though single readings can be large or run the other way.

target: Cytochrome P450 2C9 (Homo sapiens) (UniProt P11712); experiment: Cytochrome panel assay with activity outcomes; conditions: recombinant CYP, pro-luciferin dealkylation, luminescence, p450-cyp2c9; series mostly up to 57.1 µM; activity, negative = inhibition: at the top concentration
% is set by controls: 0 for no effect and ±100 for the full control effect.

Sequence of Cytochrome P450 2C9 (Homo sapiens) (P11712 whole entry, looked up): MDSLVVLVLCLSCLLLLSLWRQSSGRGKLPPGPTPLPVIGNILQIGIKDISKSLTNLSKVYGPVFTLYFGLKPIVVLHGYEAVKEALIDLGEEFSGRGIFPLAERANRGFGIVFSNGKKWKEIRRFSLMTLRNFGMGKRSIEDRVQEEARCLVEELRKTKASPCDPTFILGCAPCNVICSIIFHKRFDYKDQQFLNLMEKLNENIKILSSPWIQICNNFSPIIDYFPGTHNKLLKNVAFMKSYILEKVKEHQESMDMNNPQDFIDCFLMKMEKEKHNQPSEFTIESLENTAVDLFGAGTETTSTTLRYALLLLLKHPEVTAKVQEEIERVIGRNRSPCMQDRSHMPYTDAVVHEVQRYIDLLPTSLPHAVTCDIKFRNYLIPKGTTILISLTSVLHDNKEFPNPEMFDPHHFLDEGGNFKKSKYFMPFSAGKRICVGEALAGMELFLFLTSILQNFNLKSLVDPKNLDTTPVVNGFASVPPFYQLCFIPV

| SMILES | activity, negative = inhibition | AC50 |
| --- | --- | --- |
| CCCCCOC(=O)c1c(N)n(CCOC)c2nc3ccccc3nc12 | – | 5.01 µM (active) |
| CCOC(=O)N/N=C/c1ccc(C)o1 | -28.6% | – |
| O=C(O)/C=C\[C@H](O)c1ccc(Cl)cc1 | -12.8% | – |
| Cc1ccc(C(=O)NN2CCOCC2)cc1 | -10.7% | – |
| CCn1c(=O)cc(OCC(=O)Nc2cccnc2)c2ccccc21 | – | 15.8 µM (active) |
| Fc1ccc(Nc2ccnc(-c3ccccc3C(F)(F)F)n2)cc1 | -26.8% [at 2.29 µM] | – |
| CC(C)(C)NC[C@@H](O)c1ccc(O)c(CO)n1 | 6.16% [at 11.4 µM] | – |
| N#CCCn1c(=O)c(-c2ccccc2)nc2cnc(OCc3ccccc3)nc21 | – | 12.6 µM (active) |
| Cc1ccc(C(=O)NNC(=O)c2cc3cc4ccccc4nc3s2)cc1 | -26% | – |
| C[C@@H](C(=O)NCc1nc2ccccc2[nH]1)[C@@H]1C[C@@]1(C)[C@@H](NC(=O)OCc1ccccc1)c1ccccc1 | – | 10 µM (active) |
| O=C(NC(=S)NNC(=O)c1cccs1)c1ccco1 | – | 15.8 µM (active) |
| COc1cc(-c2nnc(SCC(=O)Nc3ccc4c(c3)OCCO4)o2)cc(OC)c1OC | – | 1.41 µM (active) |
| CNc1cc(OC)c(C(=O)N[C@@H]2CCN(Cc3ccccc3)[C@H]2C)cc1Cl | -7.74% | – |
| COc1ccc(/C=C/C(=O)Nc2ccccc2C(=O)N2CCCC2)cc1 | – | 15.8 µM (active) |
| COc1ccc2[nH]c(=O)c(NC(N)=S)nc2c1 | -27.2% | – |
| Cc1cc(NC(=O)COc2ccc(Cl)cc2Cl)n(-c2ccccc2)n1 | – | 2.51 µM (active) |
| COc1ccccc1OCc1ccc(C(=O)N(C)C)o1 | -18% | – |
| COCCCNC(=O)C1CC(=O)N(Cc2ccc(OC)cc2)C1 (centres undefined) | 7.71% | – |
| FC(F)(F)c1ccccc1-c1cncnc1NCc1cccnc1 | 6.26% [at 2.29 µM] | – |
| CN(C)CCC=C1c2ccccc2CCc2ccccc21 | -10.9% | – |
| Cc1nn(Cc2c(F)c(F)c(F)c(F)c2F)c(C)c1NC(=O)c1cccc(COc2ccccc2Cl)c1 | – | 8.91 µM (active) |
| CC(NC(=O)c1ccccc1)c1nc2ccccc2n1Cc1ccccc1F (centres undefined) | – | 5.62 µM (active) |

| SMILES | activity, negative = inhibition | AC50 |
| --- | --- | --- |
| Cn1c(=O)c(C(=O)CN2CCOCC2)c(N)n(Cc2ccccc2)c1=O | -21.5% | – |
| Cc1c(N2CCCC2)cc2c(c1NC(=O)c1ccccc1Cl)C(C)(C)CC2(C)C | -14.9% [at 11.4 µM] | – |
| CCCNC(=O)OC[C@@H]1O[C@H](CCO/N=C(\C)CCN2CCc3nc(CC)c(CC)cc3C2)C=C[C@@H]1Oc1ccc(OC)cc1 | -21.2% [at 11.4 µM] | – |
| NC(=O)C1CCN(C(=O)CN2C(=O)c3ccccc3S2(=O)=O)CC1 | 1.61% | – |
| CS(=O)(=O)Nc1cccc(-c2nc(Nc3ccc(F)cc3)c3ccccc3n2)c1 | -24.2% [at 2.29 µM] | – |
| CCCCCCN1Cc2ccccc2C1 | 4.38% | – |
| CN1CCC(=NNC(=O)CSCc2ccccc2)CC1 | -24.9% | – |
| C[C@H]1CC(C)(C)C[C@@](OCCN2CCCCC2)(c2ccccc2)C1 | 5.46% [at 11.4 µM] | – |
| CSc1nc2cc(S(=O)(=O)N3CCCCC3)ccc2s1 | -29.2% [at 11.4 µM] | – |
| COCCOC(=O)C1=C(C)NC(=O)N(C(C)=O)C1c1ccc(Cl)cc1 (centres undefined) | – | 4.47 µM (active) |
| Oc1ccc(Cn2c(-c3ccc(O)cc3)nc3ccccc32)cc1 | 9.3% [at 11.4 µM] | – |
| O=C1C[C@@H](O)[C@@H](O)[C@H]2[C@@H]3C(=O)N(Cc4ccc5c(c4)OCO5)C(=O)[C@@H]3CC[C@H]12 | -7.97% [at 11.4 µM] and -24% [at 11.4 µM] | – |
| CCOC(=O)c1cnc2c(cnn2CC)c1NN=C(C)C | -17.8% | – |
| CCCc1ccc(C2C3=C(CC(C)(C)CC3=O)NC3=C2C(=O)c2ccccc23)cc1 (centres undefined) | – | 7.94 µM (active) |
| O=C1Nc2ccccc2/C1=N/c1sc2c(c1C(=O)NCCc1ccccc1)CCCC2 | – | 3.98 µM (active) |
| CC1CCC(C(=O)NC(C(=O)N2CCC(N3CCCCC3)CC2)C(C)C)CC1 (centres undefined) | -14.4% | – |
| CN(Cc1ccco1)c1cc(-c2cccc(NS(C)(=O)=O)c2)ncn1 | -0.0487% [at 2.29 µM] | – |
| N[C@H](Cc1ccc(Cl)cc1)C(=O)O | 23.1% | – |
| CCN1CCc2c(sc(NC(=S)NC(=O)c3ccccc3)c2C#N)C1 | -29.2% | – |
| O=C(COc1ccccc1Cl)Nc1cc(Cl)ccc1Oc1ccccc1 | – | 2.51 µM (active) |
| CC[C@H]1CN(C)[C@H]2Cc3c([nH]c4ccccc34)C(=O)C[C@H]1[C@H]2C(=O)OC | -5.96% [at 11.4 µM] | – |
| COc1ccc(NC(=O)C2CC(=O)NC3=C2C(=O)CC(C)(C)C3)cc1 (centres undefined) | -7.67% | – |
